The text below walks through data of PubChem BioAssay (NCATS).

Records with an inconclusive call do not appear. Unmarked numbers belong to inactive results. Calls of active or inactive are those of the source. Calls come from the whole dose curve; as a rule, active = well fitted curve in the direction sought with a large enough effect; inconclusive = small, poorly fitted or top-dose-only effect, or another doubt; inactive = no such curve, though single readings can be large; an effect the other way counts as inactive or inconclusive.

The target in assay [1] is Rap guanine nucleotide exchange factor 3 (Homo sapiens) (UniProt O95398). Kind of assay: Confirmatory qHTS for antagonist of cAMP-regulated guanine nucleotide exchange factor 3 (EPAC1) (AID 1645880). Note: nearly all actives have a fitted effect of over 55% in size. Note: potency is the fitted concentration of half-maximal effect. The procedure, abridged:
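Nucleotide exchange uses 100 nM EPAC1, 250 nM RAP1B-BODIPY-GDP and 50 uM GDP, with compounds in a concentration-titration series. After 5 min at room temperature, fluorescence (480 nm ex/540 nm em) is read every 5 min for 30 min. Data are normalized to control ATA and DMSO.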

For assay [2] the target is unchanged. Kind of assay: Confirmatory qHTS for agonist of cAMP-regulated guanine nucleotide exchange factor 3 (EPAC1) (AID 1645881).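 Note: EPAC1 catalysed release of BODIPY-GDP from Rap1B seen as fluorescence loss; 100% = effect of cAMP agonist control; nearly all actives have a fitted effect of over 75% in size.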
Assay [3] concerns the target Rap guanine nucleotide exchange factor 4 (Homo sapiens) (UniProt Q8WZA2). The assay is described as follows: Confirmatory qHTS for agonist of cAMP-regulated guanine nucleotide exchange factor 4 (EPAC2) (AID 1645884).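 Note: nucleotide exchange releases bodipy-GDP from Rap1 and this lowers its fluorescence; % is set by controls: 0 for no effect and ±100 for the full control effect; nearly all actives have a fitted effect of over 65% in size.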
The target is the same in assay [4]. Kind of assay: Confirmatory qHTS for antagonist of cAMP-regulated guanine nucleotide exchange factor 4 (EPAC2) (AID 1645885; note: nearly all actives have a fitted effect of over 25% in size; note: potency is the fitted concentration of half-maximal effect; for activity change, negative = inhibition: % is set by controls: 0 for no effect and ±100 for the full control effect). (In general: qHTS replaces the single test concentration by a dilution series.)
Assay [5] addresses Rap guanine nucleotide exchange factor 3 (Homo sapiens) (UniProt O95398). Kind of assay: Counterscreen qHTS for antagonist of cAMP-regulated guanine nucleotide exchange factor 3 (EPAC1) (AID 1645888).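 Note: fluorescence loss as bound BODIPY-GDP is released from Rap1B; % of control where 0% means no effect.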 The procedure, abridged: (§1)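 Rap1B–BODIPY-GDP (250 nM) with 50 uM GDP; compounds pin-transferred to 9.74 nM–152 uM final (activator) or from 7.32 nM upwards (inhibitor). Fluorescence Ex/Em 480/540 nm read at 5 and 30 min, then after adding cAMP or buffer, at room temperature.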
(In general: A counterscreen serves to expose hits that act by an unwanted route or on another target.)

For assay [6] the target is unchanged. The assay is described as follows: Counterscreen qHTS for agonist of cAMP-regulated guanine nucleotide exchange factor 3 (EPAC1) (AID 1645889). Note: % of control where 0% means no effect; nearly all actives have a fitted effect of over 40% in size. In a few lines: as §1

Sequence of Rap guanine nucleotide exchange factor 4 (Homo sapiens) (Q8WZA2 whole entry, looked up): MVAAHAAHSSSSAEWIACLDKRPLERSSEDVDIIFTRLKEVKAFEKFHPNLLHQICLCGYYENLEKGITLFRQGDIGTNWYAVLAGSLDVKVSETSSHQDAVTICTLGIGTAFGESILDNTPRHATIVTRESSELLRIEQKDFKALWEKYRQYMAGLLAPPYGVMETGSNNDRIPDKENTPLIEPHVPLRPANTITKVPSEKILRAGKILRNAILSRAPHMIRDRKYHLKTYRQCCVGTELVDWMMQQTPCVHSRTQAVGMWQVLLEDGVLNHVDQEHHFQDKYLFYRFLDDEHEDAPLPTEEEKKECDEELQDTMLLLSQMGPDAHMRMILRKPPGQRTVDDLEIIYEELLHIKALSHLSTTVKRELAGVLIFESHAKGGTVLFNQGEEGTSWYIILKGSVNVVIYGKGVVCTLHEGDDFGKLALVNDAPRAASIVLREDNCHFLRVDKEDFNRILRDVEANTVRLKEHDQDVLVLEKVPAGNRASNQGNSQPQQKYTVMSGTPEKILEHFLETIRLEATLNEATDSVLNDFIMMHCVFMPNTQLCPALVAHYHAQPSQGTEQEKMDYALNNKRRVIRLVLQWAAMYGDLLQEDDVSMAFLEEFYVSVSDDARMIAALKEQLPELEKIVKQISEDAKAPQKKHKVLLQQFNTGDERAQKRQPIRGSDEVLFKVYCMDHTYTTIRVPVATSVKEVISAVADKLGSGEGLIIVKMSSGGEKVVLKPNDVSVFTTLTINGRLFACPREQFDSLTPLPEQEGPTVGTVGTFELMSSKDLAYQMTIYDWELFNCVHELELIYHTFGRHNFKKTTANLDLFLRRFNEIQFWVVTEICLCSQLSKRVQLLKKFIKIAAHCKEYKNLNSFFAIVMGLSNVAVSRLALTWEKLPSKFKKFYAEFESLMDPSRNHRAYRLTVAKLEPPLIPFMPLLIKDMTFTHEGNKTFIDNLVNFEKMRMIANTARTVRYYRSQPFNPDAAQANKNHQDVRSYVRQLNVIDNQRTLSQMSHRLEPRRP
Sequence of Rap guanine nucleotide exchange factor 3 (Homo sapiens) (O95398 whole entry, looked up): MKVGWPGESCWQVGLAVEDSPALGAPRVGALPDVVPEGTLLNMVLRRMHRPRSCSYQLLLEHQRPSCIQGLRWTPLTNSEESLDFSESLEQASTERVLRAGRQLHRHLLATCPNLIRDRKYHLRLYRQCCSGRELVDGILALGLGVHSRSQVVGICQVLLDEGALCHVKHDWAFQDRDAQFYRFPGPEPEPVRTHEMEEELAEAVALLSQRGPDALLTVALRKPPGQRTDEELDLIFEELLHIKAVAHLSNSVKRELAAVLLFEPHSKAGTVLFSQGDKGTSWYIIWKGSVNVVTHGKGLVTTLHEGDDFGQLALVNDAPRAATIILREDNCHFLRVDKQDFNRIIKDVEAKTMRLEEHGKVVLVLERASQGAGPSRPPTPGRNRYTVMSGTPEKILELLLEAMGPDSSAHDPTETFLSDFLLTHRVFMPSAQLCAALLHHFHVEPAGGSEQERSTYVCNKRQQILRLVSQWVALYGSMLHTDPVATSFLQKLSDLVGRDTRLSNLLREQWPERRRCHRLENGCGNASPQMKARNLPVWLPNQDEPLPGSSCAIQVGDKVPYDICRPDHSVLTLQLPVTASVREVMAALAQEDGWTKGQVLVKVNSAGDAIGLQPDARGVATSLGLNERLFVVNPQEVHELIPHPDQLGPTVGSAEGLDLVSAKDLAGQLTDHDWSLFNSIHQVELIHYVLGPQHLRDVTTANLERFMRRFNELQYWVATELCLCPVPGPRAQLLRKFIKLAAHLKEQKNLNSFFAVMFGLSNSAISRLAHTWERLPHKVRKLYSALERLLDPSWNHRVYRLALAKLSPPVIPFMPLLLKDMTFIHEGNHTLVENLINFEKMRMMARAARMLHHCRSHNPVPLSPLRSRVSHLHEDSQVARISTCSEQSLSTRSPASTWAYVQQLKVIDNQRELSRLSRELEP

Regarding `O=C(O)CN1C(=O)/C(=C\c2cccc(OCc3ccc(Cl)cc3Cl)c2)SC1=S`, the Potency was 44.7 µM (active) in assay [1] and 0.301 µM (active) in assay [4]. Further, the Potency entry in assay [2] was “inactive”. For the same compound, the activation in assay [3] was 19.7% [at 17.1 µM, percent relative to cAMP agonist control]; in assay [6], 8.88% [at 30.8 µM]. Besides, the activity change, negative = inhibition in assay [5] is -5.98% [at 30.8 µM].

Take `Cc1ccc(C2(C)NC(=O)N(CC(=O)Nc3ccccc3N3CCCCC3)C2=O)cc1` (configuration not stated): the Potency entry in assay [1], in assay [2], in assay [3], in assay [4], in assay [5] and in assay [6] was “inactive” in each case.

Consider `COc1ccccc1NC(=O)COC(=O)c1ccc([N+](=O)[O-])s1`, for which the Potency in assay [1] was 21.3 µM (active). For the same compound, the Potency result in assay [2], in assay [3], in assay [4], in assay [5] and in assay [6] was “inactive” throughout.

Turning to `OC1C2CN3CCN(C2)CC1(Cc1ccccc1)C3` (configuration not stated), the Potency result in assay [1], in assay [2] and in assay [4] was “inactive” each time. Also, the activation was 3.83% [at 17.1 µM, percent relative to cAMP agonist control] in assay [3] and 28.2% [at 30.8 µM] in assay [6]. In addition, the activity change, negative = inhibition in assay [5] was -12.7% [at 30.8 µM].

`O=C(O)c1cc(N/N=C/c2ccncc2)ccc1Cl`: the Potency entry in assay [1], in assay [2] and in assay [4] was “inactive” each time. Also, the activation in assay [3] was 1.56% [at 17.1 µM, percent relative to cAMP agonist control]; in assay [6] it was 24.2% [at 30.8 µM]. The activity change, negative = inhibition in assay [5] is -14% [at 30.8 µM].

In the case of `O=C(COc1ccccc1Br)NCCC1=CCCCC1`, the Potency result in assay [1], in assay [2] and in assay [4] was “inactive” each time. Further, the activation in assay [3] was 11.2% [at 17.1 µM, percent relative to cAMP agonist control]; in assay [6], 20.5% [at 30.8 µM]. For the same compound, in assay [5], the activity change, negative = inhibition was -17.9% [at 30.8 µM].

On to `CCc1nc2c(OCc3ccc(C#N)cc3)cccn2c1N(C)C(=O)c1ccc(C)cc1`, for which the Potency entry in assay [1], in assay [2], in assay [3], in assay [5] and in assay [6] was “inactive” each time. Besides, the Potency in assay [4] was 19 µM (active).

For `CCOC(=O)C1=NNC2(CC(=O)N(c3cc(C)cc(C)c3)C2=O)C1` (configuration not stated), the Potency entry in assay [1], in assay [2], in assay [3], in assay [4], in assay [5] and in assay [6] was “inactive” throughout.

With `COc1ccc(C(C)=O)cc1COc1ccc(F)cc1`, the Potency result in assay [1], in assay [2] and in assay [4] was “inactive” in each case. In addition, the activation is 4.69% [at 17.1 µM, percent relative to cAMP agonist control] in assay [3] and 4.32% [at 30.8 µM] in assay [6]. In assay [5], the activity change, negative = inhibition was 5.38% [at 30.8 µM].

Regarding `COc1ccc(Br)cc1CNC(=O)c1ccc2nc(C(C)C)oc2c1`, the Potency result in assay [1], in assay [2], in assay [3], in assay [5] and in assay [6] was “inactive” in each case. In addition, in assay [4], the outcome is “inactive [at 12.7 µM]”.

`COC(=O)c1cc2sccc2n1Cc1ccc(F)cc1`: the Potency result in assay [1], in assay [2], in assay [3], in assay [4], in assay [5] and in assay [6] was “inactive” throughout.

Regarding `CCCc1nc2ccccc2c(=O)n1/N=C/c1ccccc1O`, in assay [1], the Potency was 37.9 µM (active). In addition, the Potency result in assay [2], in assay [3], in assay [4], in assay [5] and in assay [6] was “inactive” each time.

With `CCS(=O)(=O)N1CCCC(C(=O)NCCCN(C)Cc2ccccc2)C1` (configuration not stated), the Potency result in assay [1], in assay [2], in assay [3], in assay [4], in assay [5] and in assay [6] was “inactive” in each case.

With `COc1cc2ccccc2cc1C(=O)N1CCc2ccccc21`, the Potency result in assay [1], in assay [2], in assay [3], in assay [5] and in assay [6] was “inactive” in each case. The Potency in assay [4] is 7.57 µM (active).

Consider `COc1ccc2c(c1)C1=NN(/C(C)=C/C(C)=O)C(c3cccc(F)c3)C1CC2` (configuration not stated), for which the Potency result in assay [1], in assay [2] and in assay [4] was “inactive” in each case. Besides, the activation is 0.819% [at 17.1 µM, percent relative to cAMP agonist control] in assay [3] and 8.14% [at 30.8 µM] in assay [6]. Moreover, in assay [5], the activity change, negative = inhibition is -17.2% [at 30.8 µM].

Take `COc1ccc(C(C#N)=Cc2cccc(OC)c2OC)cc1`: the Potency result in assay [1], in assay [2], in assay [3], in assay [5] and in assay [6] was “inactive” each time. The Potency in assay [4] was 16.9 µM (active).

As to `Cc1ccc(CNC(=O)c2ccc3c(=O)[nH]c4c(C(=O)NCC5CCCO5)sc(=S)n4c3c2)cc1` (configuration not stated), the Potency in assay [1] was 84.9 µM (active). The Potency result in assay [2], in assay [3], in assay [4], in assay [5] and in assay [6] was “inactive” in each case.

Turning to `O=C(Nc1ccc2nc(-c3ccc4nc[nH]c4c3)[nH]c2c1)c1cccs1`, the Potency entry in assay [1], in assay [2] and in assay [4] was “inactive” each time. In addition, the activation is 3.61% [at 17.1 µM, percent relative to cAMP agonist control] in assay [3] and 15.6% [at 30.8 µM] in assay [6]. Besides, in assay [5], the activity change, negative = inhibition was 8.72% [at 30.8 µM].

Regarding `CC(C)CNC(=O)c1c(-c2ccccc2)c(-c2ccccc2)nn(C)c1=O`, the Potency entry in assay [1], in assay [2], in assay [3], in assay [5] and in assay [6] was “inactive” in each case. The outcome in assay [4] was “inactive [at 12.7 µM]”.

For the compound `CCOC(=O)N1CCN(S(=O)(=O)c2cc(-c3nn4c(C)nnc4c4ccccc34)ccc2C)CC1`, the Potency result in assay [1], in assay [2], in assay [3], in assay [4], in assay [5] and in assay [6] was “inactive” each time.

For the compound `CC(=O)N1c2ccc(S(=O)(=O)N(C)Cc3ccco3)cc2CC1C` (configuration not stated), the Potency result in assay [1], in assay [2], in assay [3], in assay [4], in assay [5] and in assay [6] was “inactive” throughout.

As to `O=C(Cn1c(=O)oc2cc(S(=O)(=O)N3CCCCC3)ccc21)N1CCc2ccccc2C1`, the Potency entry in assay [1], in assay [2], in assay [3], in assay [4], in assay [5] and in assay [6] was “inactive” throughout.
